High-throughput results as filed in PubChem BioAssay.
MsrA inh: bovine MsrA enzyme inhibitors, primary screen, biochemical, absorbance, HTS; Methionine sulfoxide reductase A (Bos taurus); purified bovine MsrA, absorbance read-out; inhibition, % at 15.5 µM; hit rate 0.75% among 360,000; in the data active = inhibition above about 4.5%;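 note: 0% = vehicle wells with enzyme and 100% = reference inhibitor wells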
NadD inh: inhibitors of S. aureus NadD, primary screen, biochemical, colorimetric, uHTS | Nicotinate-nucleotide adenylyltransferase NadD (Staphylococcus aureus N315) | purified NadD enzyme, colorimetric absorbance read-out | inhibition, % at 20 µM | hit rate 0.78% among 360,000 | AID 602399, 2012; in the data active = inhibition above about 26%
MsrA act: bovine MsrA enzyme activators, primary screen, biochemical, absorbance, HTS; purified bovine MsrA, absorbance read-out; activation, % at 10.6 µM; hit rate 0.3% among 360,000; Methionine sulfoxide reductase A (Bos taurus); AID 602163, 2012; in the data active = activation above about 7.5%;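 note: 0% = vehicle and 100% = reference activator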
rCAG RNA binder: binders of r(CAG) RNA repeats, primary screen, biochemical, fluorescence; r(CAG) RNA repeat, TO-PRO-1 dye displacement fluorescence; inhibition, % at 3 µM; hit rate 1.3% among 370,000;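 active = inhibition above the plate cutoff, the mean of all test compounds on that plate plus 3 SD, cut at about 35% in these data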;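 note: 0% = DMSO alone and 100% = 100 µM mitoxantrone as full dye displacement; higher means more dye released from RNA so lower well fluorescence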
rCAG bind conf: small molecules binding CAG repeat RNA – biochemical, fluorescence, confirmation. shares compounds with rCAG RNA binder. r(CAG) RNA repeat, TO-PRO-1 dye displacement fluorescence. inhibition, % at 3 µM. hit rate 70% among 4,300. AID 652065, 2013;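 active = inhibition above a per-plate cutoff, the mean inhibition of sample wells plus 3 SD, cut at about 35% in these data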;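 note: loss of TO-PRO-1 fluorescence as compound displaces dye from 1x1 AA loop RNA; 0% = DMSO only wells and 100% = 100 µM mitoxantrone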
DNA CAG counter: displacement of TO-PRO-1 from CAG DNA duplex, counter-screen for rCAG RNA repeat binder project, biochemical, fluorescence, TO-PRO-1 dye, d(CAG) DNA oligo. inhibition, % at 3 µM. d(CAG) DNA oligo TO-PRO-1 dye displacement. hit rate 94% among 4,300. shares compounds with rCAG RNA binder;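 active = inhibition above its plate's cutoff, the mean test-well inhibition plus 3 SD, cut at about 4.8% in these data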;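 note: 0% = DNA dye mix with DMSO and 100% = 100 µM mitoxantrone; hits displace the dye from DNA and so lower well fluorescence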
* hit, by the source's call; . = not tested or not shown. Most compounds without a hit are left out; they make up all but 2.7% or so of the library.

SMILES	MsrA inh	NadD inh	MsrA act	rCAG RNA binder	rCAG bind conf	DNA CAG counter
Cc1ccc(S(=O)(=O)N2CCN(c3ccc([N+](=O)[O-])c(Sc4nncn4C)c3)CC2)cc1	-0.3	11.9	-4.5	2.7	.	.
CC(C)(C)NC(=O)C(c1ccc(C#N)cc1)n1c(=O)c(-c2ccco2)nc2ccccc21 (stereo unspecified)	0.8	.	.	36.5*	24.0	12.7*
COc1cc(CCc2ccccc2)c(C(=O)O)c(O)c1CC=C(C)C	1.0	5.4	-0.2	79.3*	77.0*	40.9*
[O-][n+]1c2ccccc2cc2ccccc21	1.3	-5.2	-1.4	-4.5	.	.
COc1ccccc1Cc1c(-c2ccc(Cl)cc2)nc2ccc(Br)cn12	0.4	12.8	-3.5	41.7*	15.9	6.8*
O=Cc1ccc(-c2ccc(Cl)cc2Cl)[nH]1	1.5	0.3	-2.1	-3.3	.	.
Cc1ccc(S(=O)(=O)N2[C@@H](c3ccc(Cl)cc3)C(C(=O)O)=C[C@H]2CC2CCCC2)cc1	1.0	6.3	-8.1	76.7*	76.5*	39.5*
Cc1[nH]n(-c2ccccc2)c(=O)c1N=Nc1ccc2c(c1)OCCO2	0.1	-9.8	-1.3	1.0	.	.
O=C1/C(=C/c2ccccc2)SC(=S)N1N1C(=O)C2CC2C1=O (stereo unspecified)	-0.5	-3.5	-10.8	6.5	.	.
CCOc1ccc2nc(NS(=O)(=O)c3ccc4c(c3)n(C)c(=O)n4C)sc2c1	-0.7	7.1	-0.3	44.1*	25.9	8.3*
Cc1ccc(S(=O)(=O)NN2C(=O)/C(=C/c3cccnc3)SC2=S)cc1	2.8	5.9	-2.4	24.2	.	.
CC(C)(C)NC(=O)CN(CCN1CCOCC1)C(=O)CNS(=O)(=O)c1ccccc1	0.4	-3.9	-12.5	-0.8	.	.
O=C1NC[C@@H](CCCCN2C[C@H](Cc3ccccc3)N(CCc3ccccc3)C(=O)C2=O)N(CCc2ccccc2)C1=O	0.1	20.9	-0.5	-0.4	.	.
CCn1nc(NS(=O)(=O)c2ccc([N+](=O)[O-])cc2)c2cc3cccc(C)c3nc21	0.5	-2.4	-4.0	85.2*	69.4*	30.7*
O=C(NC(NC(=S)Nc1c(Cl)cccc1Cl)C(Cl)(Cl)Cl)c1cccc([N+](=O)[O-])c1 (stereo unspecified)	0.6	1.6	-2.6	46.7*	36.0*	15.7*
COc1ccc(NC(=O)Nc2nc(C(N)Cc3ccc(C(F)(F)F)cc3)cs2)cc1 (stereo unspecified)	-1.9	6.9	-3.0	36.8*	17.4	2.0
Nc1ccc(CNC(=O)OCC2c3ccccc3-c3ccccc32)cc1	-0.4	-1.9	-1.2	0.8	.	.
CC(=O)Nc1ccc(S(=O)(=O)/N=C2/NC(=O)/C(=C\c3ccco3)S2)cc1	2.9	1.4	-14.2	57.2*	29.9	11.5*
CC(=O)Nc1ccc(S(=O)(=O)Nc2nc3ccccc3nc2Nc2ccc(N)cc2)cc1	2.5	10.5	-4.5	41.8*	32.1	11.0*
Cc1ccc(NC(=O)COC(=O)c2ccc3ncsc3c2)c(C)c1	-0.7	0.8	-4.4	3.6	.	.
Cc1ccccc1Cn1cc(CN2[C@@H](CC(C)C)COc3cc(Br)ccc3S2(=O)=O)nn1	.	.	.	0.7	.	.
Cc1cc2[nH]c(=O)c(=O)[nH]c2cc1S(=O)(=O)N1CCN(c2cccc(Cl)c2)CC1	1.2	22.6	-8.4	23.4	.	.
CC(O)c1cc2c(s1)c1cnn(Cc3ccccc3F)c(=O)c1n2C (stereo unspecified)	.	-0.6	-8.8	.	.	.
Nc1nc2ccccc2n1/N=C/c1ccc(Br)cc1	1.2	-3.4	-5.4	7.3	.	.
CCCOc1ccccc1/C=N/NC(=O)C1CC1	-0.2	-1.2	-1.5	-4.0	.	.
SMILES	MsrA inh	NadD inh	MsrA act	rCAG RNA binder	rCAG bind conf	DNA CAG counter
O=C(/C=C/NNC(=O)c1ccccc1)c1ccc(Br)cc1	1.2	1.1	-3.1	13.7	.	.
Cc1ccc2nc(N/C(=N/S(=O)(=O)c3ccc(F)cc3F)c3ccccc3)sc2c1	1.4	2.7	-4.8	45.9*	47.7*	14.5*
O=C1C=C(c2ccccc2Oc2ccccc2)C[C@@H](c2ccc3c(c2)OCO3)C1	-0.2	-0.6	-0.8	4.6	.	.
O=C(CC(c1ccccc1)c1ccco1)Nc1nccs1 (stereo unspecified)	0.7	4.1	-2.2	3.7	.	.
Cc1cc(C)cc(NC(=S)N(Cc2ccc(Cl)cc2)Cc2ccc(C(=O)O)cc2)c1	1.1	8.7	-2.3	49.1*	65.1*	28.9*
Cc1onc(-c2c(F)cccc2Cl)c1C(=O)NC1CCSC1=O (stereo unspecified)	-0.7	-4.5	-4.9	-1.0	.	.
CCc1nn(CC(=O)NCc2ccccc2Cl)c(=O)c2cccn12	-0.2	-6.8	-2.4	2.1	.	.
Cc1cc(C(=O)Nc2ccc(OCc3ccccc3)cc2)c(C)o1	0.2	-6.4	-0.9	-3.7	.	.
CC(=O)N=c1c(C#N)cc2c(=O)n3ccccc3nc2n1CCCOC(C)C	0.0	3.2	-3.7	-0.6	.	.
CCc1ccc([C@@H]2CC=C(C(=O)O)CN2S(=O)(=O)c2ccc(C)cc2)cc1	-0.3	-5.2	-0.5	30.3	.	.
O=C(NCC(c1cccs1)N1CCOCC1)c1ccccc1NS(=O)(=O)c1ccc(Cl)c([N+](=O)[O-])c1 (stereo unspecified)	-0.3	8.6	-3.7	77.6*	78.4*	36.3*
COc1cc(OC)c(NC(=O)c2cc3ccccc3cc2O)cc1Cl	1.1	19.4	-4.2	34.9*	46.6*	22.5*
CC(c1ccco1)N(C(=O)c1ccccc1NS(=O)(=O)c1cc([N+](=O)[O-])ccc1Cl)c1ccccn1 (stereo unspecified)	-1.1	6.5	-4.2	57.7*	53.2*	20.6*
CCc1nc2ccc(C(=O)NC3CCN(Cc4ccccc4)CC3)cn2c1N(CC)Cc1cccc(Br)c1	0.8	14.3	-2.7	5.2	.	.
CCc1ccc([C@@H]2CC=C(C(=O)O)[C@H](c3ccccc3)N2S(=O)(=O)c2ccc(C)cc2)cc1	-1.2	10.8	-1.4	76.2*	66.9*	27.4*
O=C(O)C1CC=CCC1C(=O)Nc1ccc(S(=O)(=O)N2CCCc3ccccc32)cc1 (stereo unspecified)	1.0	14.3	-3.2	36.2*	36.8*	9.1*
COc1ccc(CN2c3ccccc3C(=O)CS2(=O)=O)cc1OC	0.6	.	.	35.5*	12.7	6.5*
S=c1[nH]nc(-c2cc(-c3ccccc3)n[nH]2)n1/N=C/C=C/c1ccco1	-0.8	16.2	-0.8	41.5*	50.9*	23.6*
C=CCNc1nc(N)c(C(=C(C#N)C#N)c2ccc(Br)cc2)s1	-0.5	8.0	-6.1	38.1*	22.2	10.3*
CCOc1cccc(NC(=O)/C(C#N)=C\c2cn(CC(=O)O)c3ccccc23)c1	0.8	15.1	-1.1	56.5*	55.9*	17.9*
